Calls of active or inactive are those of the source. Rule for the calls: active = hit-call score of the fitted dose curve at least 0.9, where 1 is the maximum; inactive = score below 0.9.

Data on 40 molecules can be found in PubChem BioAssay (EPA / NIEHS).

The nature of the assay: APR_HepG2_StressKinase_72hr: Apredica 72-hour HepG2 Assay for Stress Kinase (AID 2282921). The settings on record: HepG2 stress kinase (phospho-c-Jun) imaging, actives raise or lower the signal. The method, then: APR_HepG2_72hr is a cell-based, multiplexed-readout assay that uses HepG2, a human liver cell line, with measurements taken at 72 hours after chemical dosing in a 384-well plate.APR_HepG2_StressKinase_72hr is one of 10 assay component(s) measured or calculated from the APR_HepG2_72hr assay. It is designed to make measurements of enzyme activity, a form of enzyme reporter, as detected with fluorescence intensity signals by HCS Fluorescent Imaging technology.Data from the assay component APR_HepG2_StressKinase_72hr was analyzed into 1 assay endpoint. This assay endpoint, APR_HepG2_StressKinase_72hr, was analyzed with bidirectional fitting relative to DMSO as the negative control and baseline of activity. Using a type of enzyme reporter, measures of protein for gain or loss-of-signal activity can be used to understand the signaling at the pathway-level as they relate to the gene . Furthermore, this assay endpoint can be referred to as a primary readout, because this assay has produced multiple assay endpoints where this one serves a signaling function. To generalize the intended target to other relatable targets, this assay endpoint is annotated to the cell cycle intended target family, where the subfamily is stress response.
Cells were treated with dimethyl sulfoxide (DMSO) as a solvent control at a final concentration of 0.5% v/v or with compounds in DMSO with a resulting final DMSO concentration of 0.5% v/v. Compound treatment was done at concentrations of 0.39, 0.78, 1.56, 3.12, 6.24, 12.5, 25, 50, 100, and 200 uM in duplicate on each plate. Cells were treated with compounds for 1, 24, or 72 hr. Carbonyl […] m-chloro-phenylhydrazone (CCCP) and taxol were used as positive controls for mitochondrial function and cytoskeletal stability, respectively; DMSO served as the negative control for this experiment. Cells were fixed by the direct addition of 50 uL formaldehyde in Hank's Balanced Salt Solution (HBSS) to a final concentration of 3.7%. After incubation in the fixation medium for 30 min at room temperature (293-298 K), cells were rinsed twice with HBSS and treated with cell permeabilization buffer (16 uL of 0.5% Triton X-100) for 10 min at room temperature (293-298 K) before labeling. For mitochondrial membrane potential and mitochondrial measurements, pre-fixed cells were incubated with 50 uL of MitoTracker Red CMXRos (Invitrogen) at a concentration of 250 nM for 30 min before fixation. In the remaining cases, post-fixed cells were labeled by incubation with a multiplexed mixture of primary antibodies in HBSS for 60 min at room temperature (293-298 K) to detect immunoreactivity of c-Jun (1:500), phospho-histone H3 (1:100), phospho-histone H2A.x (1:200), p53 (1:400), alpha-tubulin (1:200) and Hoechst 33342 (2 ug/mL). Cells were labeled for multiplexed imaging on two separate plates: a) Hoechst 33342, MitoTracker Red, phospho-histone H3, and alpha-tubulin, and b) Hoechst 33342, phospho-histone H2A.x, and c-Jun. A final rinse with HBSS (50 uL) was performed before analysis. The primary and secondary antibodies for the proteins were phospho-histone H3 (rabbit anti-phospho-histone H3 and FITC-donkey anti-rabbit IgG), phospho-histone H2A.x (mouse anti-phospho-histone H2A.x and FITC-donkey anti-mouse IgG), c-Jun (rabbit anti-phospho-c-Jun and Cy3-donkey anti-rabbit IgG), p53 (sheep anti-p53 and Cy5-donkey anti-sheep IgG), alpha-tubulin (mouse anti-alpha-tubulin and Cy5-donkey anti-mouse IgG). These antibodies are available as the CellCiphr HepG2 assay kit (Millipore).Digital images of each well were captured using a Cellomics ArrayScan VTI (Thermo Scientific Cellomics) (0.8 NA objective, 0.63x optical coupler, and XF-93 filter set) at 20x magnification. The images were acquired using the autofocus feature of the ArrayScan instrument, which entails the following steps. First, the camera focuses on channel 1 (Hoechst 33342), where nuclei are identified. Second, a Z offset of 1 um is used for capturing mitochondria (MitoTracker Red). […]
As for `COc1cc(C(=O)NC2CCN(C)CC2)ccc1Nc1ncc2c(n1)N(C1CCCC1)CC(F)(F)C(=O)N2C`, the outcome was inactive. Regarding `O=c1ccc2ccccc2o1`, the molecule was classed as inactive. `CC(C)(C)c1cc(/C=C2\SC(N)=NC2=O)cc(C(C)(C)C)c1O`: the AC50 is 60.5 µM (active). For `Cc1c2ccccc2c(C)c2c1ccc1ccccc12`, the AC50 was 6.17 µM (active). Turning to `OCCO`, the result was inactive. As for `Cc1cc2c(cc1C(F)(F)F)N(C(=O)Nc1ccc(Oc3cccnc3C)nc1)CC2`, the AC50 was 20.1 µM (active). Regarding `O=C(OCCCCCCOC(=O)c1ccccc1)c1ccccc1`, the outcome was inactive. For the molecule `CC(O)CC(C)(C)O` (stereo not given), the call was inactive. Same read-out and setting: with `CCCCCCCCCC(=O)O` the entry was “inactive”; with `CC1(C)NC(=O)N(c2ccc([N+](=O)[O-])c(C(F)(F)F)c2)C1=O`, “inactive”; with `CCOC(=O)O[C@H](C)OC(=O)c1ccc2c(c1)cc(C(=O)NC1CCN(C(C)C)CC1)n2Cc1cc(-c2ccc(Cl)s2)on1`, “inactive”. As for `O=C(Nc1ccc(Cl)cc1)Nc1ccc(Cl)c(Cl)c1`, the half-maximal activity concentration (AC50) is 7.87 µM (active). Turning to `O=C=NCCCCCCN=C=O`, the molecule was called inactive. On to `CCCCCCCC[Si](OCC)(OCC)OCC`, for which the AC50 is 100 µM (active). `CC(C)(O)c1ccc(CNC(=O)c2cccnc2Oc2ccc3nonc3c2)cc1`: the outcome was inactive. Same read-out and setting: with `CCCCCCCCOc1ccc(C(=O)c2ccccc2)c(O)c1` the entry was “inactive”. The same measure, in the same setting: with `CCN(Cc1cccnc1)C(=O)c1cccc(Cl)c1[C@]1(C)C(=O)N(Cc2ccc(OC)cc2OC)c2ccc(Cl)cc21` the entry was “inactive”; with `CCN(CC)C(=O)c1cc(S(=O)(=O)Cc2ccccc2)c(N2CCC(c3ccccc3)CC2)cc1N(CC)CCN(C)C`, “inactive”; with `CN(C)C(=O)C1(N2CCCCC2)CCN(CC[C@@]2(c3ccc(Cl)c(Cl)c3)CN(C(=O)c3ccccc3)CCO2)CC1`, “inactive”.

On to `O=CCCCC=O`, for which the result was inactive.

For the molecule `Cc1cc(F)ccc1-c1cc(N2CC[C@@H](O)[C@H]2CO)ncc1N(C)C(=O)C(C)(C)c1cc(C(F)(F)F)cc(C(F)(F)F)c1`, the outcome was inactive. On the same count and under the same terms, with `CCCCOC(=O)c1ccc(O)cc1` the entry was “inactive”; with `CN1C(=O)CC[C@H]1c1cccnc1`, “inactive”.

Consider `Clc1cc(Cl)c2c(c1)N=C1CCCCCN1C2`, for which the molecule was called inactive. Consider `O=C1O[C@H]([C@@H](O)CO)C(O)=C1O`, for which the outcome was inactive. Turning to `c1ccc2ccccc2c1`, the result was inactive. For the molecule `Cc1ccc(C(C)C)cc1`, the outcome was inactive.

In the case of `CC[C@H](NC(=O)c1cc(F)ccc1NS(=O)(=O)c1cccc2cccnc12)c1ccccc1`, the call was inactive. Still for that read-out and setting: with `CCO[Si](CCCNC(N)=O)(OCC)OCC` the entry was “inactive”. In the case of `c1ccc(C[n+]2cccc3ccccc32)cc1`, the AC50 is 25.6 µM (active). Take `O=C(O)Cc1cc(I)c(Oc2ccc(O)c(I)c2)c(I)c1`: the call was inactive. On the same count and under the same terms, next, `CCCOC(=O)c1cc(O)c(O)c(O)c1`: “inactive”. In the case of `CCCCOC(=O)CC(CC(=O)OCCCC)(OC(C)=O)C(=O)OCCCC`, the AC50 is 56.4 µM (active). Take `CC(C)(c1cc(Br)c(O)c(Br)c1)c1cc(Br)c(O)c(Br)c1`: the result was inactive.

`CCCCCCCCCCCCO`: the result was inactive.

In the case of `CC[C@@H]1C[C@H](N(Cc2cc(C(F)(F)F)cc(C(F)(F)F)c2)C(C)=O)c2cc(C(F)(F)F)ccc2N1C(=O)OC(C)C`, the molecule was called inactive.

`NCc1cccc(C2CCN(C(=O)c3ccc(C#Cc4ccccc4F)o3)CC2)c1`: the concentration at half-maximal activity (AC50) is 14.3 µM (active). Same read-out and setting: next, `Clc1ccccc1C(c1ccccc1)(c1ccccc1)n1ccnc1`: 29.3 µM (active).

Consider `O=C1c2ccccc2C(=O)N1CCc1noc(-c2ccc(CN3CCCCCC3)s2)n1`, for which the call was inactive. The same measure, in the same setting: next, `CCN(Cc1cccc(S(=O)(=O)O)c1)c1ccc(C(=C2C=CC(=[N+](CC)Cc3cccc(S(=O)(=O)O)c3)C=C2)c2ccccc2S(=O)(=O)[O-])cc1`: “inactive”.

By AC50 is commonly meant the concentration giving half of the maximal activity seen.
